Test [1] can be described thus: ATG_GLI_CIS: Attagene CIS-FACTORIAL HepG2 Assay for human Zinc Finger Protein GLI1 (AID 2282945). Conditions: HepG2, Attagene cis-factorial reporter mRNA, GLI element; actives raise or lower the signal. The essentials: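 Bidirectional curve fits relative to DMSO, using reporter mRNA levels from RT-PCR plus capillary electrophoresis. Cells were HepG2 transiently carrying cis-regulated reporter constructs, harvested 24 h after dosing.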

The target in test [2] is Bile acid receptor (Homo sapiens) (UniProt Q96RI1). The test is described as follows: ATG_IR1_CIS: Attagene CIS-FACTORIAL HepG2 Assay for human Nuclear Receptor Subfamily 1 Group H Member 4 (NR1H4), IR1 submotif (AID 2282946). As to conditions: IR1 reporter transcription, actives raise or lower the signal. The method in brief:
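Cells (human HepG2) carry transiently transfected cis-promoter reporter transcription units. Compounds are incubated 24 h, total RNA is reverse-transcribed and amplified, and labelled fragments are resolved by capillary electrophoresis. Curves use DMSO as baseline.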

Test [3] is described as follows: ATG_GRE_CIS: Attagene CIS-FACTORIAL HepG2 Assay for human Glucocorticoid Response Elements (GRE) (AID 2282947). Conditions: HepG2 GRE cis-reporter, Attagene multiplex mRNA; actives raise or lower the signal. The essentials: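 Transient MRTU transfection of human HepG2 liver cells; cis-regulated reporters report endogenous factors. 24 h dosing → RNA isolation → RT-PCR → 6-FAM primer extension → HpaI cut → CE fragment analysis. Bidirectional fit, DMSO negative control.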

Test [4] can be described thus: ATG_ISRE_CIS: Attagene CIS-FACTORIAL HepG2 Assay for human Interferon Regulatory Factor 1 (IRF1) binding to an Interferon-Stimulated Response Element (ISRE) (AID 2282948). As to conditions: HepG2 ISRE cis-reporter (Attagene), mRNA transcription readout; actives raise or lower the signal. The method in brief: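 Cell-based cis-reporter assay; HepG2; 24 h exposure; reporter mRNA by RT-PCR plus capillary electrophoresis fluorescence; activity in either direction scored relative to DMSO.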

Test [5] can be described thus: ATG_M_32_CIS: Attagene CIS-FACTORIAL HepG2 Assay for M32 Transcription Factor (Internal Marker) (AID 2282949).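 Note: background control marker of the multiplexed CIS panel rather than a real target.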 Conditions: HepG2 Attagene cis-factorial M32 reporter, mRNA; actives raise or lower the signal. The method in brief: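 Fluorescent capillary electrophoresis peaks of HpaI-digested, FAM-labelled RT-PCR reporter products give the signal. Source: transiently transfected human liver HepG2 cells, 24 h after chemical dosing; bidirectional fitting against DMSO.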

Test [6] in a line: ATG_M_06_CIS: Attagene CIS-FACTORIAL HepG2 Assay for M06 Transcription Factor (Internal Marker) (AID 2282950). As to conditions: HepG2 Attagene CIS-FACTORIAL M06 internal marker reporter; actives raise or lower the signal. The method in brief: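 Fluorescence-labelled RT-PCR products from cis-promoter reporter units, cut with HpaI and resolved by capillary electrophoresis, give the signal. Cells are human HepG2, dosed for 24 h. Serves as background control, fitted relative to DMSO.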

Test [7] addresses Hypoxia-inducible factor 1-alpha (Homo sapiens) (UniProt Q16665). The experiment in a line: ATG_HIF1a_CIS: Attagene CIS-FACTORIAL HepG2 Assay for human Hypoxia Inducible Factor 1 (HIF1A) (AID 2282951). Conditions: HepG2 Attagene cis-factorial HIF1a reporter transcription; actives raise or lower the signal. The method in brief: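 In this multiplexed cell assay, HepG2 cells bearing transfected cis reporters are dosed for 24 h and reporter mRNA is read by RT-PCR plus capillary electrophoresis; signal increases and decreases are both scored against DMSO.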

Test [8] has as its target Hepatocyte nuclear factor 6 (Homo sapiens) (UniProt Q9UBC0). The test is described as follows: ATG_HNF6_CIS: Attagene CIS-FACTORIAL HepG2 Assay for human Hepatocyte Nuclear Factor 6 (HNF6) (AID 2282952). As to conditions: HepG2 Attagene cis-factorial HNF6 reporter transcription; actives raise or lower the signal. The essentials:
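Cells are HepG2 carrying transiently transfected cis-promoter reporter units. Treatment lasts 24 h, after which reporter transcripts are reverse-transcribed, amplified, FAM-labelled and sized by capillary electrophoresis. DMSO serves as baseline.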

For test [9], the target named is Heat shock factor protein 1 (Homo sapiens) (UniProt Q00613). The experiment in a line: ATG_HSE_CIS: Attagene CIS-FACTORIAL HepG2 Assay for human Heat Shock Transcription Factor 1 (HSE) (AID 2282953). Conditions: HepG2 HSE cis-reporter, Attagene RNA transcription; actives raise or lower the signal. The essentials: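 After a 24 h incubation with test chemical, transfected HepG2 cells were harvested for RNA; reporter transcripts were measured by RT-PCR and capillary electrophoresis. Values reflect gain or loss of signal relative to DMSO.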

Test [10] is described as follows: ATG_MRE_CIS: Attagene CIS-FACTORIAL HepG2 Assay for human Metal Responsive Element (MRE) (AID 2282954). As to conditions: HepG2 MRE cis-reporter transcription, Attagene multiplex; actives raise or lower the signal. The essentials: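 Transient MRTU transfection of HepG2 (FuGene 6); 24 h dosing; total RNA → oligo(dT) RT, PCR, 6-FAM primer extension, HpaI cut, CE. Bidirectional fit vs DMSO.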

Test [11] in a line: ATG_PBREM_CIS: Attagene CIS-FACTORIAL HepG2 Assay for human Phenobarbital-responsive Enhancer Module (PBREM) (AID 2282955). As to conditions: HepG2 PBREM cis-reporter, Attagene multiplexed transcription; actives raise or lower the signal. The essentials: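 After a 24 h incubation with test chemical, transfected HepG2 cells yield total RNA; reporter-specific RT-PCR products are fluorescently labelled, HpaI-digested and resolved by capillary electrophoresis against ROX size standards.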

The target of test [12] is Paired box protein Pax-6 (Homo sapiens) (UniProt P26367). The test is described as follows: ATG_Pax6_CIS: Attagene CIS-FACTORIAL HepG2 Assay for human Paired Box 6 (PAX6) (AID 2282956). Conditions: HepG2 CIS-FACTORIAL PAX6 reporter transcription, RNA readout; actives raise or lower the signal. The essentials: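 Multiplexed cis-reporter HepG2 system; 24 h treatment; reporter mRNA read by RT-PCR/CE fluorescence; bidirectional fit vs DMSO.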

Test [13] can be described thus: ATG_PXRE_CIS: Attagene CIS-FACTORIAL HepG2 Assay for human Pregnane X Receptor Element (PXRE) (AID 2282957). Conditions: HepG2 Attagene CIS-FACTORIAL PXRE reporter, mRNA; actives raise or lower the signal. The essentials: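 Multiplexed cis-reporter assay in transiently transfected human HepG2 cells; 24 h chemical exposure. Reporter transcripts quantified by RT-PCR with fluorescent labeling and capillary electrophoresis.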

The nature of test [14]: ATG_PPRE_CIS: Attagene CIS-FACTORIAL HepG2 Assay for human Peroxisome Proliferator-activated Response Element (PPRE) (AID 2282958). Conditions: HepG2 PPRE cis-element reporter, Attagene transcription factor profiling; actives raise or lower the signal. The method in brief:
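Multiplexed reporter transcription units under cis-regulatory promoters were transfected into HepG2 cells to capture endogenous factor activity. A 24 h incubation preceded RNA isolation and fluorescent RT-PCR fragment analysis.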

Test [15] is described as follows: ATG_RORE_CIS: Attagene CIS-FACTORIAL HepG2 Assay for human RAR-related Orphan Receptor Element (RORE) (AID 2282959). Conditions: HepG2 Attagene cis-factorial RORE reporter, mRNA; actives raise or lower the signal. The method in brief:
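Fluorescence intensity of reporter-specific cDNA fragments, separated by capillary electrophoresis, gives the signal. Source: HepG2 liver cells transiently transfected with cis-element reporters and exposed 24 h; DMSO-normalized bidirectional fit.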

The nature of test [16]: ATG_Sox_CIS: Attagene CIS-FACTORIAL HepG2 Assay for human SRY-box transcription factor (SOX) (AID 2282960). Conditions: HepG2 Attagene cis-factorial SOX reporter, mRNA; actives raise or lower the signal. The essentials: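 After 24 h of chemical treatment, transfected HepG2 reporter cells are lysed for total RNA. Transcript levels come from RT-PCR with labelled primer extension and capillary electrophoresis, analysed bidirectionally versus DMSO.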

Test [17] deals with Transcription factor Sp1 (Homo sapiens) (UniProt P08047). The test is described as follows: ATG_Sp1_CIS: Attagene CIS-FACTORIAL HepG2 Assay for human Specificity Protein 1 (Sp1) (AID 2282961). Conditions: HepG2 Sp1 cis-reporter transcription, actives raise or lower the signal. The essentials: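 Sp1-driven reporter mRNA, read as capillary electrophoresis fluorescence after RT-PCR, in transiently transfected HepG2 cells dosed for 24 h; signal change in either direction relative to DMSO.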

The nature of test [18]: ATG_SREBP_CIS: Attagene CIS-FACTORIAL HepG2 Assay for human Sterol Regulatory Element Binding (SREBP) (AID 2282962). Conditions: HepG2 Attagene cis-factorial SREBP reporter, mRNA; actives raise or lower the signal. The method in brief: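 mRNA induction of transfected cis-promoter reporters in HepG2 cells, 24 h post-dose. Detection: RT-PCR with 6-FAM-labelled products, HpaI digest, capillary electrophoresis. DMSO served as negative control and baseline.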

Test [19] has as its target Signal transducer and activator of transcription 3 (Homo sapiens) (UniProt P40763). The experiment in a line: ATG_STAT3_CIS: Attagene CIS-FACTORIAL HepG2 Assay for human Signal Transducer and Activator of Transcription 3 (STAT3) (AID 2282963). Conditions: HepG2, Attagene cis-factorial STAT3 reporter transcription; actives raise or lower the signal. The method in brief: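 Endogenous STAT3-responsive cis-element activity was read in transiently transfected HepG2 cells after 24 h treatment. Reporter transcripts were quantified via RT-PCR and capillary electrophoresis, with DMSO as negative control and bidirectional curve fitting.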

Test [20] in a line: ATG_TA_CIS: Attagene CIS-FACTORIAL HepG2 Assay for human TA Basal Promoter (AID 2282964). Conditions: HepG2 Attagene CIS-factorial TA basal promoter reporter; actives raise or lower the signal. The method in brief:
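Multiplexed mRNA reporter assay, HepG2, 24 h. Reporter cDNA amplified, 6-FAM primer-extended, HpaI-cut, CE-sized; DMSO = negative control and baseline.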

Calls of active or inactive are those of the source. Rule for the calls: active = hit-call score of the fitted dose curve at least 0.9, where 1 is the maximum; inactive = score below 0.9.

Chain of Hepatocyte nuclear factor 6 (Homo sapiens) (Q9UBC0 whole entry, looked up): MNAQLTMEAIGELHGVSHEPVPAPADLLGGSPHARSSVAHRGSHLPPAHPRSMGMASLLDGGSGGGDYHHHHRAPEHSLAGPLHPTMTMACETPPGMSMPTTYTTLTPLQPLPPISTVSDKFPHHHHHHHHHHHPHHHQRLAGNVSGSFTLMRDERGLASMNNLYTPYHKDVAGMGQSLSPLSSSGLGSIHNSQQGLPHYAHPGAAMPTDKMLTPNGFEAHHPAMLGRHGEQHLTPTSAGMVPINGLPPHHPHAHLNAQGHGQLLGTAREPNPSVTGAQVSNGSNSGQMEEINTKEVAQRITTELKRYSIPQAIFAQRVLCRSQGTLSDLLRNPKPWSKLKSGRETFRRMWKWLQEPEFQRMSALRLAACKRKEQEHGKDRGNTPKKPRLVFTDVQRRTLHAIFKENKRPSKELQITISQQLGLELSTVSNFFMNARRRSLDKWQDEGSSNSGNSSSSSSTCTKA
Chain of Hypoxia-inducible factor 1-alpha (Homo sapiens) (Q16665 whole entry, looked up): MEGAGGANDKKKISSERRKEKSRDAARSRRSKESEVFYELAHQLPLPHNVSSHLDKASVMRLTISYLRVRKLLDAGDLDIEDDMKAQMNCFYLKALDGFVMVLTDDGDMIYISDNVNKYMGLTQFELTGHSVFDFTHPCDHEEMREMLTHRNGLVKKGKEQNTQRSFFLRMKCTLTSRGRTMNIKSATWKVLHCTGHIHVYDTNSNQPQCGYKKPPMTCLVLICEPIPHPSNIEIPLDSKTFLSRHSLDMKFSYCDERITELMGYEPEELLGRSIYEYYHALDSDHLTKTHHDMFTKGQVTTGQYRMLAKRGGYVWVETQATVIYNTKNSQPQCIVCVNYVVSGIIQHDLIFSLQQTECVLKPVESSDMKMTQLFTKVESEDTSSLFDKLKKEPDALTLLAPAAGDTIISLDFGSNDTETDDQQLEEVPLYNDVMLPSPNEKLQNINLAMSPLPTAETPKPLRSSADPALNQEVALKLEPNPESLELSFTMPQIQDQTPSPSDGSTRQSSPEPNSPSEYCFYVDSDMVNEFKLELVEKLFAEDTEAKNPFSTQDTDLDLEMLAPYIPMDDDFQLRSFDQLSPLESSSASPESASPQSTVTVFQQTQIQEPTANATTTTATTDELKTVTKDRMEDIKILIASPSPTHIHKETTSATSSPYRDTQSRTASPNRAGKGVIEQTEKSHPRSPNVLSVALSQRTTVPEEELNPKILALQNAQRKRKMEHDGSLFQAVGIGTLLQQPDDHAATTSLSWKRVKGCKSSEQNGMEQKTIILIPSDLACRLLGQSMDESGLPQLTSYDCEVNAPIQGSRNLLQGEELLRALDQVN
Chain of Bile acid receptor (Homo sapiens) (Q96RI1 whole entry, looked up, the tested form may be a part): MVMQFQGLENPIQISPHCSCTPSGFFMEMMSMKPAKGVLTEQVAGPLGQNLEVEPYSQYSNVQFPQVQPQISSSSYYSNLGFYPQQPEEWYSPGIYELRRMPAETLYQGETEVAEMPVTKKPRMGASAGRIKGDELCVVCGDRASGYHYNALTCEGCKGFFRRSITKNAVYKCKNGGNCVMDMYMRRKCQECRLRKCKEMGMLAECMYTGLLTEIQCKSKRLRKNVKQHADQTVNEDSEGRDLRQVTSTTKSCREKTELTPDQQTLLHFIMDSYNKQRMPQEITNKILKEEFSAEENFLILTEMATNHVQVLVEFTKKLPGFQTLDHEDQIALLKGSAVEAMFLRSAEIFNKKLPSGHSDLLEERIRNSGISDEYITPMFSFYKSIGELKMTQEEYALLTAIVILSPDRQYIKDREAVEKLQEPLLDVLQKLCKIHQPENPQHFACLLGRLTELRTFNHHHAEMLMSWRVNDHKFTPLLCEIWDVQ
Chain of Signal transducer and activator of transcription 3 (Homo sapiens) (P40763 whole entry, looked up): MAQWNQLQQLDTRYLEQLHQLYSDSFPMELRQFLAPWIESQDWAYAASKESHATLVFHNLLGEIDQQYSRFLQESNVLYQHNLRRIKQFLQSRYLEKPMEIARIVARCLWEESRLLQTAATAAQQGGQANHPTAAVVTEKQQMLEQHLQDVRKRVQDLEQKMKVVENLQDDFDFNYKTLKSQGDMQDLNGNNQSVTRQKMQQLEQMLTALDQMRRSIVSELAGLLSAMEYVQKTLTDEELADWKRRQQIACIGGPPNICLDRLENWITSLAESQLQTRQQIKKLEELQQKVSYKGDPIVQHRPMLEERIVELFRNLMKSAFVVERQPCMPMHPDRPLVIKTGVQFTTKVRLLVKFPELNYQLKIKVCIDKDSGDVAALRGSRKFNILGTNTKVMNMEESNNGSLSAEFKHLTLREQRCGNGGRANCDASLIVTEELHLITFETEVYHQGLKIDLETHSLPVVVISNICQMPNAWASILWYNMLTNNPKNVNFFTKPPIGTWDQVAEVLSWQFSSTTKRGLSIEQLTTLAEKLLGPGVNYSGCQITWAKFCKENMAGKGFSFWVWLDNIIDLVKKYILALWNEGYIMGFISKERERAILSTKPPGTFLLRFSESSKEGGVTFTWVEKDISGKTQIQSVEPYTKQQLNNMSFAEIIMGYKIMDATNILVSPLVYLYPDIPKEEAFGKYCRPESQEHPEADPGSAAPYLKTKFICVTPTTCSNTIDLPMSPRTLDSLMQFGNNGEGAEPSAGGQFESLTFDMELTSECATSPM
Chain of Transcription factor Sp1 (Homo sapiens) (P08047 whole entry, looked up): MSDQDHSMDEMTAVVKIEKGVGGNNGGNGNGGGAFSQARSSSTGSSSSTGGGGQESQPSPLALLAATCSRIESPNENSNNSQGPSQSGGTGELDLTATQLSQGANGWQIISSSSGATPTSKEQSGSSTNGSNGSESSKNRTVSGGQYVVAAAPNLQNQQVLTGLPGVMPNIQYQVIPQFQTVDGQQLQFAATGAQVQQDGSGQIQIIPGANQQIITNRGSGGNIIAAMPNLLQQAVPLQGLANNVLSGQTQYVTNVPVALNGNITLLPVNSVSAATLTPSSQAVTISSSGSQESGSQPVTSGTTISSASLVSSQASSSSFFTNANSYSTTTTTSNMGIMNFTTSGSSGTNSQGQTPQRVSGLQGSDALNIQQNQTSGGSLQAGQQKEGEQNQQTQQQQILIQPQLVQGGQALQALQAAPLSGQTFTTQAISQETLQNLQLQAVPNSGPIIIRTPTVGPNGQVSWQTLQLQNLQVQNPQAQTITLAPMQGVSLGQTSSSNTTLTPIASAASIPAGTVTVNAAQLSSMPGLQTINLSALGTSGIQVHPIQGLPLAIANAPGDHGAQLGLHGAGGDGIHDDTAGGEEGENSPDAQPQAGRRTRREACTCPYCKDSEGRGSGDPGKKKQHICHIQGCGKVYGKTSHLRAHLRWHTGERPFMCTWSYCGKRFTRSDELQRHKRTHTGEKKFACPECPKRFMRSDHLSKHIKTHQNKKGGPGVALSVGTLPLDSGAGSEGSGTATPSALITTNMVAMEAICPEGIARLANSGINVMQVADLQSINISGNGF
Chain of Heat shock factor protein 1 (Homo sapiens) (Q00613 whole entry, looked up): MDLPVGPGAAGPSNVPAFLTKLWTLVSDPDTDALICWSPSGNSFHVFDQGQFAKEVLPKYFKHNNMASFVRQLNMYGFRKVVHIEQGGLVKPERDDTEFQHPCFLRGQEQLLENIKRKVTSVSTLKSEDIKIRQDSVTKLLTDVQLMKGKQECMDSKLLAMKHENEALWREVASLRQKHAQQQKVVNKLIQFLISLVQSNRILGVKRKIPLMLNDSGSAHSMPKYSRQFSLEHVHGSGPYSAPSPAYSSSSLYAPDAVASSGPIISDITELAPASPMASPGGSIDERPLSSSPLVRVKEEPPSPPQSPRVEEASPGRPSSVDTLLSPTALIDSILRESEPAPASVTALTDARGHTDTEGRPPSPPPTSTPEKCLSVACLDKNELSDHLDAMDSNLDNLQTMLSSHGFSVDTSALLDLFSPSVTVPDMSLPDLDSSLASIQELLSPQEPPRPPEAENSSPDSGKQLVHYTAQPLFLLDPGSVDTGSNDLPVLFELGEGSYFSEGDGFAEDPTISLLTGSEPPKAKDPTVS
Chain of Paired box protein Pax-6 (Homo sapiens) (P26367 whole entry, looked up): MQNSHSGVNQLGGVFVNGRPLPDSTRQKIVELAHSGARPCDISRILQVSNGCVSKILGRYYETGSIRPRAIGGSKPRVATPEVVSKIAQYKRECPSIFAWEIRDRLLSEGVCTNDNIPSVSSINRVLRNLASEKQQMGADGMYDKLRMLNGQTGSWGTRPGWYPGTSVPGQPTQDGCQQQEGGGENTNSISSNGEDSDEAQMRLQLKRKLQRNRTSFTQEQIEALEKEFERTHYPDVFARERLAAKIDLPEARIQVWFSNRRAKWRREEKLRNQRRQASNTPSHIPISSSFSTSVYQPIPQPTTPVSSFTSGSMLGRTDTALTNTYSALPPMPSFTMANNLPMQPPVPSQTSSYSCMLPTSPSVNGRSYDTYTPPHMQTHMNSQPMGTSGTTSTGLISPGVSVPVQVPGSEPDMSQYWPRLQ

Turning to `O=C=NCc1cccc(CN=C=O)c1`, the compound was called inactive in test [1], in test [2], in test [3], in test [4], in test [5] and in test [6]. Also, the result in [7], in test [8], in test [9], in test [10], in test [11] and in [12] was inactive. The outcome in [13], in [14], in test [15], in test [16], in test [17] and in test [18] was inactive. The result in test [19] and in test [20] was inactive.
As usually defined, the AC50 is the concentration at which the activity in the assay is half-maximal. With `CCN(CC)c1ccc(C=O)cc1`, the compound was called inactive in test [1], in test [2], in [3], in test [4], in test [5] and in test [6]. Moreover, the compound was called inactive in test [7], in test [8], in test [9], in [10], in test [11] and in test [12]. Also, the result in test [14], in test [15], in [16], in test [17], in test [18] and in test [19] was inactive. In addition, the AC50 in test [13] is 27.7 µM (active).
Consider `O=S(=O)(Cl)C(F)(F)C(F)(F)C(F)(F)C(F)(F)C(F)(F)C(F)(F)C(F)(F)C(F)(F)F`, for which the compound was called inactive in test [1], in test [2], in test [3], in test [4], in test [5] and in [6]. Besides, the call in [7], in [8], in test [9], in [10], in [11] and in [15] was inactive. Also, the call in test [16], in [17], in test [18], in test [19] and in [20] was inactive. The AC50 is 28.3 µM (active) in [13] and 36.6 µM (active) in [14].

(Values after PubChem BioAssay (EPA / NIEHS).)
